Screens: PubChem, National Center for Advancing Translational Sciences (NCATS)
Compounds with a hit are over-represented: about 11% of the library has one in this group of screens.
PNC assembly inh = High Content Assay for Compounds that inhibit the Assembly of the Perinucleolar Compartment; 140,000 tested, 3.1% active; AID 2417, 2010; PC3M PTB-GFP, PNC prevalence imaging, 16 h; active compounds read low; activity change (PNC), negative = inhibition, % at 10 µM;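 active = readout at or below -70, meaning at least 70% loss of cells showing the perinucleolar compartment, a nuclear body marking cancer cells; inconclusive = readout between -30 and a set limit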;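 also: plate controls were DMSO wells for no effect and camptothecin positive control wells for full effect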
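Read-out is percentage of cells bearing a perinucleolar compartment, from automated 20x imaging of fixed, Hoechst-stained PC3M PTB-GFP cells. Cells were seeded 4 h, then exposed 16 h to compound (23 nl of library stock) in duplicate plates.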
ALDH1A1 block = qHTS Assay for Inhibitors of Aldehyde Dehydrogenase 1 (ALDH1A1); Purified ALDH1A1, NADH fluorescence, propionaldehyde substrate; Potency, µM (doses to about 75.3 µM), for inactives: at the top dose activity, negative = inhibition, most hits filed as inhibitors; 220,000 tested, 7.3% active; AID 1030, 2008; Aldehyde dehydrogenase 1A1 (Homo sapiens), P00352;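 also: potency is read from the fitted curve at half-maximal effect; plate controls were no enzyme wells and a reference inhibitor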
HPGD inh = qHTS Assay for Inhibitors of HPGD (15-Hydroxyprostaglandin Dehydrogenase). 15-hydroxyprostaglandin dehydrogenase [NAD(+)] (Homo sapiens), P15428. purified HPGD, NADH fluorescence kinetic, PGE2 substrate. Potency, µM, for inactives: top-dose activity change, negative = inhibition, most hits filed as inhibitors. 150,000 tested, 4.3% active; also: potency is read from the fitted curve at half-maximal effect
Target sequence (P15428 whole entry, looked up): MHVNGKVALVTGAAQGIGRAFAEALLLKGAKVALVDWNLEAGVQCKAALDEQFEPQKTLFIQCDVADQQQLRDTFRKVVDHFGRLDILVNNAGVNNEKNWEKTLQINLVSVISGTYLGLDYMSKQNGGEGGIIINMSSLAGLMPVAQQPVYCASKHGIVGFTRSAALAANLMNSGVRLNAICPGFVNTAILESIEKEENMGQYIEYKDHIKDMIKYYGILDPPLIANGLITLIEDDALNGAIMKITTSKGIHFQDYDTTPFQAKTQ
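20 nM HPGD preincubated 15 min at room temperature with compound in 50 mM Tris-HCl pH 8, 0.01% Tween 20. Started with 1 mM NAD+ and 30 uM prostaglandin E2; NADH fluorescence (360/450 nm) read 5 times over 30-s intervals, last minus first.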
Active calls of the source: *; ? = inconclusive; / = not tested or not shown; [ ] = another dose, or the depositor's remark. Unless noted, calls follow the shape of the dose curve; as a rule, active = well fitted inhibition curve with a large enough effect (not every such curve was filed as active); inconclusive = small, poorly fitted or top-dose-only effect, or another doubt; inactive = no such curve, though single readings can be large or run the other way. Unless noted, % is scaled to controls: 0 for no effect and ±100 for the full control effect.

SMILES | PNC assembly inh | ALDH1A1 block | HPGD inh
CCOC(=O)C(C(=O)OCC)C(C)C#CCN1CCCCC1 (stereo unspecified) | 6.3 | -0.8% | -11.0%
O=C(Cn1cnc2ccccc21)N/N=C/c1ccccn1 | 85.4 | 2.8% | 1.3%
Clc1ccc(SCc2nc3ccccc3[nH]2)cc1 | 10.8 | -7.1% | -24.8%
COc1cc(OC)cc(C(=O)N[C@H](C(=O)OCC(=O)Nc2ccc(C(C)C)cc2)C(C)C)c1 | 69.0 | ? | /
O=C(CSc1ncccn1)Nc1ccc(S(=O)(=O)N2CCCCC2)cc1 | 83.5 | 2.9% | -7.1%
CNC(=S)N/N=C(\C)c1cccc([N+](=O)[O-])c1 | ? | 12.6µM* | -18.6%
Cc1cc(C)c(S(=O)(=O)N2CCCCC2)c(C)c1N(C)S(=O)(=O)c1ccc(Cl)cc1 | -16.3 | 8.3% | -8.1%
CCc1ccc2[nH]c(=O)c(C(c3nnnn3CC3CCCO3)N3CCCc4ccccc43)cc2c1 (stereo unspecified) | ? | 7.94µM* | -22.9%
Cc1ccn2c(Nc3ccccc3C)c(-c3ccncc3)nc2c1 | -15.3 | ? | -19.2%
O=C(NCc1cccc(F)c1)C1CCN(S(=O)(=O)Cc2ccccc2)CC1 | -25.1 | 5.2% | -2.7%
COCCNc1nc2nonc2nc1N(C)Cc1cccc2cnccc12 | / | 5.01µM* | /
O=C(COC(=O)c1cccc([N+](=O)[O-])c1)c1ccc(OCc2ccccc2)cc1 | -116.4* | 14.1µM* | -8.9%
CC(C)NC(=O)c1onc(CSc2ccc(F)c(F)c2)c1C(=O)O | 82.6 | 22.4µM* | -21.4%
COc1ccc(NC(=S)NCC2CCCO2)c(C)c1 (stereo unspecified) | 9.5 | -7.1% | -27.8%
C[C@]12C[C@@](C)(C=C1/C=C/c1ccc(F)cc1)C(=O)C[C@H]2c1ccc(F)cc1 | / | 2.9% | -4.6%
CCOC(=O)CNC(=O)CSc1nnc(Cn2cnc3ccccc32)n1C | 43.6 | 1.6% | 1.5%
CC1(O)C(=O)C=C2C=C(CCCCOCc3ccccc3)OC=C2C1=O (stereo unspecified) | / | -4.2%[13.5 µM] | /
Cc1nc2cnc(Oc3cccc(Cl)c3)nc2n(CCc2ccccc2)c1=O | / | 6.31µM* | -11.7%
C/C(=N\NC(=O)COc1ccc(C)cc1Br)c1cc([N+](=O)[O-])cs1 | / | -3.7% | /
COc1ccccc1NC(=O)N1CCC(C(=O)c2ccc(F)cc2)CC1 | -15.2 | 1.2% | -9.4%
Cc1cc(NC(=O)c2cccc(F)c2)no1 | -8.3 | -0.6% | -9.7%
CCC1(CC)NC(=O)N(CC(=O)OCn2nnc3ccccc3c2=O)C1=O | 53.9 | 12.6µM* | -21.5%
Cc1ccc(SCc2ccc(C(=O)Nc3ccccc3C(=O)NC(C)C)cc2)cc1 | -87.5* | 2.6% | /
O=C(NCCNCc1cccs1)c1ccccc1F | / | -15.6% | /
CCOC(=O)/C(C#N)=C\C1=C(N2CCCC2)CC(C)(CC)OC1 (stereo unspecified) | ? | ? | -20.5%
SMILES | PNC assembly inh | ALDH1A1 block | HPGD inh
CCN(CC)S(=O)(=O)c1ccc2c(c1)nc(CCC(=O)O)n2C | / | 11.2µM* | /
C=CCCCCCCCCCCC/C=C/C(O)COC(C)=O (stereo unspecified) | / | -5.3% | -28.2%
CCCN(CC(=O)Nc1cc(Cl)ccc1Cl)C(=O)/C=C/c1ccco1 | ? | 7.7% | -24.6%
CCOC(=O)c1c(NC(=O)CSc2nnnn2C)sc(C)c1-c1ccc(C)cc1 | ? | -1.8% | -20.9%
O=C(Nc1nc2ccc(S(=O)(=O)N3CCCCC3)cc2s1)C1CCCO1 (stereo unspecified) | 15.2 | ? | -5.8%
COc1cccc(-c2csc(N3CCN(S(=O)(=O)c4ccc(F)cc4)CC3)n2)c1 | 32.2 | -16.9% | -10.8%
CCSCCOC(=O)C1=C(C)NC2=C(C(=O)CCC2)C1c1coc2ccccc2c1=O (stereo unspecified) | ? | -4.2% | -1.8%
CN(C)P(=NC(=O)COc1ccc(Cl)cc1Cl)(N(C)C)N(C)C | 0.5 | -0.6% | -1.9%
CS(=O)(=O)N(CC(=O)NCc1ccncc1)c1cc(Cl)cc(Cl)c1 | ? | 10.0% | 1.1%
Cc1ccc(O)c(C(=O)c2cnc3c(c2)c(-c2ccc(F)cc2)c(C#N)c(=O)n3C)c1 | / | -4.4% | /
COc1cccc(OCC(=O)NNC(=S)Nc2ccc(Cl)cc2Cl)c1 | / | 2µM* | /
CCC(C)NC(=O)c1ccc(COc2ccccc2Cl)cc1 (stereo unspecified) | 14.8 | 11.1% | 20µM*
COc1ccc(NS(=O)(=O)c2ccc(NS(=O)(=O)c3ccc(SC)cc3)cc2)c(OC)c1 | 73.9 | ? | -13.8%
Cc1ccc(S(=O)(=O)N2c3ccc(S(N)(=O)=O)cc3CC2C)cc1 (stereo unspecified) | -22.5 | 25.1µM* | -5.9%
Cc1noc(C)c1COC(=O)c1ccc2c(c1)S(=O)(=O)c1ccccc1C2=O | ? | 12.6µM* | 28.2µM*
CC(C)NC(=O)COc1ccc(Cl)cc1Cl | 27.5 | 10.2% | -22.6%
CCCN(CC1CC1)C(=O)CSc1nnc(-c2ccco2)n1N | / | 31.6µM* | /
COC(=O)c1ccccc1NC(=O)c1ccnn1C | / | 4.4% | /
Cc1onc(-c2c(F)cccc2Cl)c1C(=O)NC(=S)NC1CCS(=O)(=O)C1 (stereo unspecified) | 4.2 | 10.5% | 1.1%
CCOC(=O)Cc1nnc2c(Nc3ccc(Cl)cc3)nc3nonc3n12 | 39.3 | -10.0% | -1.3%
COc1ccc2c(c1)CCc1c(C(=O)NCc3ccc(F)cc3)noc1-2 | 32.7 | 0.6% | 1.5%
CCn1c(SCC(=O)Nc2ccc(S(N)(=O)=O)cc2)nnc1-c1cccc(OC)c1 | 16.6 | 14.9% | -14.6%
CCN(CC)S(=O)(=O)c1ccc(NS(=O)(=O)c2ccc(O)c([N+](=O)[O-])c2)cc1 | -19.6 | 5.01µM* | 35.5µM*
Cc1ccc(SCc2cc(=O)[nH]c(/N=C(\N)Nc3ccc(C)c(C)c3)n2)cc1 | 22.7 | 8.91µM* | -14.2%
Cc1ccc(NC(=O)C(=O)NCc2ccncc2)cc1 | / | -9.2% | /
SMILES | PNC assembly inh | ALDH1A1 block | HPGD inh
CSc1nnc(SCC2=NNC(=O)SC2)s1 | -16.0 | 3.5% | -1.5%
Cc1c(NC(=S)NC(=O)c2sc3ccccc3c2Cl)cccc1C(=O)O | / | 25.1µM* | /
Cn1c(SCC(=O)c2ccccc2)nnc1-c1cnccn1 | ? | 20µM* | -20.9%
COC(=O)c1ccc(-n2c(C)nc(=O)c(-c3ccccc3)c2C)cc1 | -12.0 | ? | 0.3%
Cc1c(/C=N/NC(=O)c2ccccc2O)c2ccccn2c1C(=O)c1ccc(F)cc1 | 33.5 | -10.5% | 28.2µM*
Cc1cccc(OCC(=O)NN2C(=O)C3C4C=CC(O4)C3C2=O)c1 (stereo unspecified) | / | 3.16µM* | /
